Test results taken from article PMC4336329 (PLoS ONE, 2015).
The campaign covered roughly 310,000 compounds. About 14,000 (4.5%) showed an effect of 50% or more. The effect is printed as a negative number. The full list was thinned out, with strong results kept by preference.

These compounds were tested against human ether-à-go-go-related gene (hERG) potassium channel (human, UniProt Q12809) (assay: primary screen, population patch clamp on CHO cells stably expressing hERG; higher = less effect of the substance).
Sequence of human ether-à-go-go-related gene (hERG) potassium channel (Q12809 whole entry, looked up): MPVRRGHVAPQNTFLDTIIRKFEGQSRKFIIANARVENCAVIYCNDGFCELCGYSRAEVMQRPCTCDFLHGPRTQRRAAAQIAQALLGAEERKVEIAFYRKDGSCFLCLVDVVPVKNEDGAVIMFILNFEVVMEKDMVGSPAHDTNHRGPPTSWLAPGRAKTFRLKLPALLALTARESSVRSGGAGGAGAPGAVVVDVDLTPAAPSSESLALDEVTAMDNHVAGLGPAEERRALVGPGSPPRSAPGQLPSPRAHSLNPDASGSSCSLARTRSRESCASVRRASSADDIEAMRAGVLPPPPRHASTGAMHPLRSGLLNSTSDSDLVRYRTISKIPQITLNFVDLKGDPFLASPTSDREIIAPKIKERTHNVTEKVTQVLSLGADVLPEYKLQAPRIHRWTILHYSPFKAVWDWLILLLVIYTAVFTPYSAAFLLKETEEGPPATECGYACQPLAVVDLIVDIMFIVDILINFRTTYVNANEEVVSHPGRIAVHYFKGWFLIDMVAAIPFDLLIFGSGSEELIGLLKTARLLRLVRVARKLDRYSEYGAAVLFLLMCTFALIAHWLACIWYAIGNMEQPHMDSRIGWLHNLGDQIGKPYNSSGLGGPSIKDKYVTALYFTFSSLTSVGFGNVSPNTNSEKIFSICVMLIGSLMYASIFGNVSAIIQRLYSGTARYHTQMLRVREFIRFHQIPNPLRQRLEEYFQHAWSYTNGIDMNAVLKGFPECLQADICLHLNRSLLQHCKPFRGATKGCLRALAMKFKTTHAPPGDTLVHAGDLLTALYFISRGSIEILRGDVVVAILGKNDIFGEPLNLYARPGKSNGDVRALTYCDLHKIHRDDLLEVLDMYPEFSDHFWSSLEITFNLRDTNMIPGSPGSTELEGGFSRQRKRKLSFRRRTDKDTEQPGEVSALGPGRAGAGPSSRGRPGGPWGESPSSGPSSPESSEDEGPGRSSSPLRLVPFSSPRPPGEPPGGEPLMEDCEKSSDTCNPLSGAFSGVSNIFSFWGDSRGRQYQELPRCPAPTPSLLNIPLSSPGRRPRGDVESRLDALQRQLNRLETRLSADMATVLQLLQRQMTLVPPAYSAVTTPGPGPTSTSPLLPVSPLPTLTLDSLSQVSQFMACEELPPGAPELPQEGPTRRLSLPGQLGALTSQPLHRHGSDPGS
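Further: peak tail current of the secondary pulse compared with the same well before compound.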

SMILES	hERG current change (%, negative = inhibition) at 10uM [%]
COc1ccccc1N1CCN(CCCn2c(=S)[nH]c3ccccc3c2=O)CC1	-61.6
Cc1ccc(NC(=O)CCNC(=O)c2ccccc2Cl)cc1S(=O)(=O)N1CCOCC1	-8.82
NS(=O)(=O)c1ccc(NC(=O)c2ccc3c(c2)OCO3)cc1	11.3
Cc1ccc(C(C)C)cc1OCCOCCN1CCCC1	-38.9
CCOC(=O)C1CCCN(S(=O)(=O)c2ccc3c4c2CC(=O)N4CC(C)S3)C1 (stereo not shown)	-0.356
Cc1cc(OCC(=O)NC(C)(C)C)ccc1Cl	7.04
C=CCn1c(SCC(=O)NC2CC2)nnc1-c1cccc(OC)c1	2.24
CCOc1ccccc1NC(=O)COC(=O)C(Cc1ccccc1)NC(=O)c1ccco1 (stereo not shown)	-8.33
CCCCNC(=O)Nc1ccc(Br)cn1	-16.2
COc1ccccc1NC(=O)CCN1CCN(Cc2ccccc2)CC1	-22.3
Cc1ccnn1CC(=O)N/N=C/c1ccc2c(c1)OCO2	-7.72
CC1CC(C)CN(S(=O)(=O)c2cccc(C(=O)N3CCN(c4ccc(F)cc4)CC3)c2)C1 (stereo not shown)	-51.9
CC(C)c1nc(N2CCN(C(=O)c3ccccc3)CC2)c(C#N)c2c1COC(C)(C)C2	-40.8
CCO[C@H]1OC(C(=O)N2CCN(Cc3ccccc3)CC2)=C[C@@H](c2cn(C(C)=O)c3ccccc23)[C@@H]1CCCO	-54
N=c1c(S(=O)(=O)c2ccc(Cl)cc2)cc2c(=O)n3ccccc3nc2n1C1CCCC1	14
COc1ccccc1CN1CCC(n2nccc2NC(=O)c2ccccc2Cl)CC1	-76.2
Nc1c(C(=O)NCCN2CCOCC2)c2nc3ccccc3nc2n1Cc1ccco1	-68.8
Cc1cccc(N2CCN(C(=O)Cn3nc(Cc4ccncc4)c4ccccc4c3=O)CC2)c1C	-61.3
O=[N+]([O-])c1cccc(/C=N/Nc2ncc(Br)cn2)c1	19.6
Cc1cccc(-c2ncc(CN3CCCC(CO)(Cc4cccc(Cl)c4)C3)cn2)c1 (stereo not shown)	-20.6
COc1ccc(Cl)cc1NC(=O)CCN1CCN(c2ccccc2C)CC1	6.79
CCOC(=O)c1nnn2c1nc(N1CCN(C)CC1)c1ccccc12	-4.25
Cc1ccc(S(=O)(=O)NCCSc2ccccc2)cc1[N+](=O)[O-]	-0.246
C/C=C(\C)CN1CCN(c2cccc(C)c2C)CC1	-3.49
CCN1/C(=C\C(C)=O)Sc2ccc(OC)cc21	13.9

SMILES	hERG current change (%, negative = inhibition) at 10uM [%]
CCOc1cccc(CN2CCCC(N3CCc4cc(OC)c(OC)cc4C3)C2)c1O (stereo not shown)	-39.3
O=S(=O)(c1ccc(SCCO)nc1)N1CCOCC1	-2
CC(C)CCNC(=O)c1cc(S(=O)(=O)N2CCc3ccccc32)cn1C	10.2
O=C(NCCc1ccc(C(F)(F)F)cc1)C1CCC(=O)N(CCCN2CCCC2=O)C1 (stereo not shown)	13.1
Cc1ccc(C(=O)N2CCC(C(=O)NCc3ccco3)CC2)cc1	-11.3
Cc1cc(C)c2nc3nc(C)cc(C)c3c(N)c2c1	-65.5
Cc1cc(NC(=S)NC(=O)c2ccco2)c2ccccc2n1	-1.51
O=C(C1CC1)N1CCN(c2ccc(O)cc2)CC1	-17.3
COc1ccc(CN(C)CC(=O)Nc2cccc3ccccc23)cc1F	-13.4
COc1ccc(NC(C)=O)cc1NC(=O)CN1CCN(S(=O)(=O)c2ccc(C(C)C)cc2)CC1	-9.86
CCN(CC)CCOC(=O)C1(c2ccc(OC)c(OC)c2)CCCC1.Cl	-16.9
CSc1nnc(SCC#N)s1	8.95
COCc1ccc(C(=O)N2CCCC(N3CCN(c4ccccc4C)CC3)C2)s1 (stereo not shown)	-34.7
Cc1ccc(Cl)cc1NC(=O)c1cc(NC(=O)C2CCCCC2C(=O)O)ccc1N1CCOCC1 (stereo not shown)	-6.57
COc1ccc(NC(=O)/C(=C\c2ccccc2)NC(=O)c2ccco2)cc1	0.0276
CCCCNC(=O)[C@H]1N2C(=O)c3c(ccc(OC)c3OC)C2SC1(C)C (stereo partly shown)	12.8
CCC(=O)Nc1cccc(-c2nnc(-c3cccc(NC(=O)CC)c3)o2)c1	7.83
c1ccc(-c2nnc(-c3ccncc3)nc2-c2ccccc2)cc1	-24.5
COc1ccc(C)cc1NS(=O)(=O)c1ccc2c(c1)CCN2C(C)=O	-17.2
COc1cc(Cl)c(CN2CCCC(CO)(Cc3ccccc3)C2)cc1OC (stereo not shown)	-55.2
OCCNc1nc2ccccc2[nH]1	12.8
c1ccc(-c2cnc(CSc3ncnc4sccc34)o2)cc1	7.1
Cc1cc(NC(=O)Nc2cc(F)ccc2F)no1	17.7
CCc1cc2c(=O)n(N)c(CCC(=O)O)nc2s1	-8.56
Cc1c(C(=O)N2CCN(c3ccccn3)CC2)sc2ncnc(N3CCOCC3)c12	-59

SMILES	hERG current change (%, negative = inhibition) at 10uM [%]
CCn1c(SCC(=O)Nc2cccc(C)c2)nc2nc3c(cc2c1=O)COC(C)(C)C3	-23.1
Cc1ccc(NC(=O)CCS(=O)(=O)c2cc3c(cc2Cl)NC(=O)CO3)cc1	-17.4
Cc1ccc(-c2nnc(N3CCOCC3)c3ccccc23)cc1S(N)(=O)=O	17.3
Cc1ccc(OCc2nnc(SCC(=O)c3ccccc3)n2Cc2ccco2)cc1	-47.1
CCCCN(C)CCN1C(=O)C2C(C(=O)Nc3ccc(C)cc3)C3C=CC2(O3)C1C(=O)NC1CCCCC1 (stereo not shown)	-26.1
COc1ccc(C(CC(=O)N2CCCC2)C(C)C)cc1 (stereo not shown)	-2.25
O=C(C1CCN(c2ccc(N3CCOCC3)nn2)CC1)N1CCN(c2ccc(F)cc2)CC1	-47.4
O=C(Cc1ccccc1)N/N=C/C=C/c1ccccc1[N+](=O)[O-]	1.71
COc1cccc(NC(=O)c2nnn(CC(=O)Nc3cc(C)cc(C)c3)c2N)c1	13.5
COc1ccc(CCN(Cc2nc(-c3ccccc3)no2)Cc2nc(-c3ccccc3)no2)cc1OC	-3.37
COC(=O)CSc1[nH]c(=O)cc(C)c1C#N	19.9
CN(Cc1ccco1)C(=O)c1ccc(OC2CCN(Cc3ccccn3)CC2)cc1	-6.63
COc1ccc(CCN2C(=O)CC(NNc3ccc([N+](=O)[O-])cc3)C2=O)cc1OC (stereo not shown)	-52.8
O=C1CSC(c2ccccn2)N1c1ccc(F)cc1F (stereo not shown)	-0.569
O=C(CC12CC3CC(CC(C3)C1)C2)NC(=S)N1CCCCC1	26.6
COC(=O)C1=C(c2ccccc2)C[C@@H]2CC[C@H]1N2C(=O)NCc1cccc2ccccc12	-12.2
Cc1c(Br)c([N+](=O)[O-])nn1CC(=O)N1CCCc2ccccc21	2.48
CN(C)c1oc(/C=C/c2ccccc2)nc1C#N	8.93
COc1ccc(COC(=O)C2=C(C)NC(=O)NC2c2ccc(O)c(OC)c2)cc1 (stereo not shown)	-3.97
COc1cc(NC(=O)CN2CCN(Cc3ccc4c(c3)OCO4)CC2)cc(OC)c1.O=C(O)C(=O)O	-47
O=C(CSc1ccccc1)N1CCN(C(=O)c2ccco2)CC1	-10.1
Cc1noc(C)c1COc1ccc(CC(=O)NC2CCCCCC2)cc1	39.5
C=CCNC(=O)C1CCN(c2cnccn2)CC1	27.8
CCOC(=O)C1C(=O)C=C(c2ccc(C)cc2)CC1c1ccccc1 (stereo not shown)	28.2
O=C(CCC(=O)N1CCOc2ccccc21)NCCCN1CCOCC1	5.91

SMILES	hERG current change (%, negative = inhibition) at 10uM [%]
COc1ccc(NC(=O)c2noc(C(C)C)c2[N+](=O)[O-])cc1	6.44
O=C(C(NS(=O)(=O)c1cccc2nsnc12)c1ccccc1)N1CCN(c2ccccc2)CC1 (stereo not shown)	-71.4
CC(N)Cc1ccccc1Sc1ccc(O)cc1.O=C(O)C(=O)O (stereo not shown)	-35.5
COc1ccc(N2CCN(C(=O)c3cc([N+](=O)[O-])ccc3N3CCN(CCO)CC3)CC2)cc1	-24.6
N#C/C(=C\c1c[nH]c2ccccc12)c1nnc2n1CCCCC2	-29.5
CCc1ccc(NC(=O)c2ccc(C3SCC(=O)N3CCc3ccccc3)cc2)cc1 (stereo not shown)	6.22
Cc1ccc(C(=O)CN(CCCC(N)=O)S(=O)(=O)c2ccc([N+](=O)[O-])cc2)cc1	-66.7
Cc1cc(C(=O)N2CCc3c([nH]c4ccccc34)C2c2c(F)cccc2Cl)no1 (stereo not shown)	5.46
O=c1[nH]c(-c2ccc(Cl)cc2)cs1	9.25
CN(C)CCCNC(=O)c1cc2sc3ccccc3c2s1.Cl	-64.7
Cc1ccccc1NC(=O)COc1ccc(Br)cc1CNCCCO.Cl	-15.6
COc1ccccc1NC(=O)CCN1C(=O)/C(=C/c2cc(OC)c(OC)c(OC)c2)SC1=S	13.8
CCN1CCN(c2nc(Nc3cccc(F)c3)nc(N)c2[N+](=O)[O-])CC1	-62.6
CCCCOC(=O)CSc1nnc(-c2cc(OC)c(OC)c(OC)c2)o1	-11.9
COc1ccc(S(=O)(=O)N2CCN(C(=O)COc3ccc(C)c(C)c3)CC2)cc1OC	-37.1
CCO[C@H]1OC(C(=O)NCc2ccccc2)=C[C@@H](c2cn(C(C)=O)c3ccccc23)[C@@H]1CCCO	-64.3
O=C(c1ccccc1F)N1CCN(c2ccc([N+](=O)[O-])c3ncccc23)CC1	-68.1
Cc1cc(OC(C)C(=O)N(Cc2ccco2)C2CCS(=O)(=O)C2)cc(C)c1Cl (stereo not shown)	-1.99
CCN(CC)CCOC(=O)c1cccc(Cl)c1.Cl	-32.4
CNCC(=O)Nc1ccc(OC(F)(F)F)cc1.Cl	-3.92
CN(CCOc1ccccc1)C(=O)C1CCN(C(=O)c2ccc(F)cc2)CC1	-19.9
COCCN(Cc1ccccc1)C(=O)c1cccc(S(=O)(=O)N2CCN(c3ccc(F)cc3)CC2)c1	-64.6
